# Only some compounds are listed: those with a hit (about 1.2% of all), similar ones and a draw of the others.
# PKD1 inh = blocks activity of human protein kinase D1; PKD1 kinase fluorescence polarization assay; inhibition, % (test concentration not listed); Q15139; AID 797; hit rate 0.056% among 200,000; in the data active = inhibition above about 50%
# p97 ATPase inh = human p97 ATPase inhibition | hit rate 0.42% among 220,000 | inhibition, % at 8 µM | P55072 | recombinant p97 ATPase, Kinase-Glo ATP luminescence, 3 h; in the data active = inhibition above about 15%;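 note: 0% = DMSO vehicle and 100% = wells lacking enzyme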
# FAS-TE inh = blocks the thioesterase domain of human fatty acid synthase; P49327; recombinant FAS-TE, OMFH fluorogenic substrate, fluorescence endpoint; inhibition, % at 15 µM; hit rate 0.67% among 360,000;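 active = compounds whose normalised, plate-corrected inhibition of enzyme fluorescence in the single-dose primary screen is 50% or more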;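 note: 0% = DMSO with enzyme and 100% = substrate without enzyme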
# DTT redox prof = compounds producing H2O2 with reducing agent – biochemical, NIH compound library profiling, artefact control for MLSCN library redox annotation, primary screen. DTT-dependent redox cycling H2O2, phenol red/HRP absorbance; 100% = 100 µM peroxide control, 0% = buffer. activation, % at 10 µM. hit rate 0.03% among 200,000;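 active = activation of at least 50% relative to the plate's high and low controls in the primary single-dose screen; inactive = activation below 50%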;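 note: compound incubated with DTT at 0.8 mM final as the reducing agent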
# Furin inh = human furin inhibition; P09958; purified furin, fluorogenic substrate cleavage; inhibition, % at 20 µM or 30 µM; hit rate 0.061% among 220,000; AID 463115; in the data active = inhibition above about 25%
# SUMO HTRF inh = blocks human SUMOylation mediated by UBC9. P63279. HTRF SUMOylation assay, SAE1/SAE2 + UBC9, in vitro. inhibition, % at 35 µM. hit rate 0.36% among 290,000. AID 2006; in the data active = inhibition above about 50%, passing the limit was not always enough
# FAS-TE conf = confirmation of human fatty acid synthase thioesterase inhibitors; shares compounds with FAS-TE inh; recombinant FAS-TE, OMFH fluorogenic substrate, fluorescence; inhibition, % at 15 µM; hit rate 45% among 2,300; AID 624325;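 active = compounds inhibiting the enzyme by at least 50% at 15 µM in any one of the replicates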;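 note: 0% = enzyme with DMSO only and 100% = wells lacking enzyme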
# Numbers without * were called inactive; / = no result shown.
SMILES,PKD1 inh,p97 ATPase inh,FAS-TE inh,DTT redox prof,Furin inh,SUMO HTRF inh,FAS-TE conf
O=C(COc1ccccc1F)NCC(c1ccc(F)cc1)N1CCOCC1 (configuration not stated),/,/,-3.8,/,/,/,/
Cc1nc2scc(-c3ccccc3)c2c(=O)o1,-6.6,-0.8,50.6*,0.7,-35.3,22.4,73.1*
COc1ccc(CNC(=O)CN(C(=O)CCC(=O)Nc2ccccn2)c2cccc(C)c2C)cc1,/,/,-2.7,/,/,9.8,/
Cn1cc(C(=O)N/N=C/C2=C(N3CCOCC3)C(=C\c3ccccc3)/CC2)ccc1=O,-2.0,-1.8,-4.2,-0.7,-3.0,6.4,/
CC(C)(C)c1ccc(OCCC(=O)OCC(=O)NCc2ccccc2)cc1,/,/,64.7*,/,/,/,66.7*
CN(C)c1ccc(P(=O)(Nc2cccc(C(F)(F)F)c2)N2CCOCC2)c(NC(=O)c2cccs2)c1 (configuration not stated),-9.3,2.6,52.9*,-0.1,-36.1,-14.0,22.5
Cc1ccc(S(=O)(=O)c2cn(Cc3ccc(F)cc3)c3cc4c(cc3c2=O)OCO4)cc1,-3.4,6.1,58.4*,1.2,-5.0,-6.7,20.0
CCOC(=O)C1CCCN(c2nc3c(C)cccn3c(=O)c2/C=C(\C#N)C(=O)NCc2ccco2)C1 (configuration not stated),/,3.1,51.7*,/,-5.0,15.6,54.0*
Cc1ccc([N+](=O)[O-])cc1NC(=O)CNC1CCCCC1,/,/,22.8,/,/,-6.5,/
COc1ccc(NC(=O)CN(c2ccc([N+](=O)[O-])cc2)S(=O)(=O)c2ccccc2)c(OC)c1,-1.1,4.5,69.5*,0.3,-7.0,-7.0,68.3*
CN(C)C(=O)CCc1ccc2c3c([nH]c2c1)[C@]1(C)[C@@H](C(=O)N2CCOCC2)C[C@H](CC(=O)NCCN2CCOCC2)C(=O)N1CC3,/,/,-8.8,/,/,/,/
O=C(CC1C[C@H](C(=O)N2CCOCC2)[C@@]2(CCC3CCCC3)c3[nH]c4ccccc4c3CCN2C1=O)NCCCn1ccnc1 (some centres not stated),/,/,68.9*,/,/,/,64.3*
Cc1cccn2c(=O)c(/C=C(\C#N)C(=O)NCc3ccco3)c(N3CCCCCC3)nc12,/,-4.5,52.9*,/,-7.6,20.4,48.5
Cc1ccc(CN2CC(=O)N3[C@H]4c5cc(Cl)ccc5OC[C@@H]4[C@H](c4ccccc4)[C@]3(C)C2=O)cc1,/,/,83.5*,/,/,/,17.2
N#Cc1ccc(C(=O)Nc2ccc3ccccc3c2)cc1,/,/,8.3,/,/,4.2,/
NS(=O)(=O)c1ccc(N2C(=O)C(=O)/C(=C(/O)c3ccccc3)C2c2ccc(Cl)cc2)cc1 (configuration not stated),/,-1.4,-7.4,/,2.8,-8.7,/
O=C(COC(=O)CSc1ccc(F)cc1)NNC(=O)c1ccc([N+](=O)[O-])cc1,/,/,0.3,/,/,/,/
Cc1sc(NC(=O)Cc2ccc3c(c2)OCO3)nc1-c1ccc2c(c1)CCN2C(=O)c1ccccc1F,-6.0,2.7,81.2*,0.3,-8.2,-16.6,13.8
N/C(=N\OC(=O)CC1CCCCC1)c1cccc([N+](=O)[O-])c1,-5.0,0.3,62.5*,0.4,1.4,-4.8,67.8*
O=C(Cc1ccc(S(=O)(=O)N2CCOCC2)s1)N1CCN(S(=O)(=O)c2ccccc2[N+](=O)[O-])CC1,/,/,87.3*,/,/,/,83.3*
O=C(CC1SCCNC1=O)NCc1ccccc1 (configuration not stated),/,/,-5.3,/,/,/,/
NC(=O)C1CCN(C(=O)c2cccc(S(=O)(=O)N3CCCC3)c2)CC1,/,/,-6.3,/,/,/,/
O=C(COc1ccc(S(=O)(=O)N2CCCCC2)cc1)Nc1ccccc1F,/,/,52.3*,/,/,-10.5,54.8*
COc1cc2c(c(OC)c1OC)C(c1ccc(C)cc1)CC(=O)O2 (configuration not stated),/,/,5.0,/,/,/,/
CN(Cc1ccc(Br)cc1)CC(O)COc1cccc(Br)c1 (configuration not stated),/,/,15.3,/,/,7.9,/
Cc1cccc(NC(=O)CCc2ccc(N3C(N)=NC(N)=NC3(C)C)cc2)c1,/,/,-5.9,/,/,/,/
CN1C(=O)C(CC(=O)Nc2ccc(F)cc2)N(Cc2cccs2)C1=S (configuration not stated),/,8.7,44.7,/,-10.8,5.2,/

# Screens deposited in PubChem BioAssay by several laboratories.
